# In PubChem BioAssay:
# “And” between values parts separate entries of the source, which are not always exact repeats. Equal values may be shown once. The source made the active and inactive calls.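 How the source made its calls, unless noted: active means compounds whose cell count with miR-34 switched on is under 0.7 times the count with it off; inactive means the rest.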
# Columns and labels:
# [1] = yeast 75Q aggregation reduction – 75Q-TubU reporter (AID 1593); conditions: Yeast 75Q polyglutamine aggregation reporter
# [2] = blockers of cytochrome c efflux from mitochondria – biochemical, purified mitochondria (AID 1603); conditions: stronger effect = lower value;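 further: mouse liver mitochondria challenged with calcium chloride; signal normalized to the plate average as 100%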
# [3] = polyglutamine aggregate formation blockers (AID 1604); conditions: polyglutamine-induced protein aggregation inhibition assay; stronger effect = higher value; tested at 2.5 µM
# [4] = P. berghei load reduction in hepatocytes – cell-based, HepG2, luciferase luminescence, HepG2 viability, primary screen (AID 624349; in the data active means parasite load remaining mostly below about 12%, no sharp cut-off; inactive means mostly above about 10%;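 further: 100% = mean of DMSO negative control wells on the same plate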); conditions: P. berghei liver stage in HepG2, luciferase luminescence, concentration not given here; parasite load remaining: stronger effect = lower value; viability: measured here: HepG2 viability without parasites
# [5] = Wnt pathway potentiators raising nuclear beta-catenin – imaging, WNT3A-conditioned medium, mouse C2C12, NPC library, primary screen (AID 1117326; in the data active means nuclear beta-catenin stimulation mostly above about 4.2%, no sharp cut-off; inactive means mostly below about 10%); conditions: stronger effect = higher value
# [6] = stimulators of insulin release from INS-1E, primary screen, cell-based, 5 mM glucose, NPC library (AID 1117329;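 active means compound raises insulin release from rat beta cells at 5 mM glucose, no numeric limit stated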); conditions: rat INS-1E insulin secretion, at 10 µM, stronger effect = higher value
# [7] = growth inhibition of GSK3B-pretreated HCT116 cells – cell-based, CellTiter-Glo, 0.2 to 20 µM (AID 1117336;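 active means compounds lowering colon cancer cell viability after pretreatment blocking the GSK3B kinase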); conditions: HCT116 viability after GSK3B inhibitor, at 20 µM, stronger effect = higher value
# [8] = inhibition of endothelial tube formation, primary screen, imaging, VEGF stimulated, CD31 staining, tube area, NPC library (AID 1117340;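 active means compound that reduces growth-factor-driven endothelial tube area in a mixed cell culture, no cutoff stated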); conditions: VEGF-stimulated ADSC/ECFC co-culture, at 10 µM, stronger effect = higher value
# [9] = GLP1 release stimulators, primary, NCI-H716, NPC library (AID 1117341;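 active means compound raises GLP1 secretion from the human gut endocrine cells, with no numeric limit stated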); conditions: NCI-H716 cells, at 10 µM, stronger effect = higher value
# [10] = HCT116 colon cancer cell growth inhibition, primary screen, CellTiter-Glo luminescence, NPC library (AID 1117342;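 active means compounds that lower survival of HCT116 colon cancer cells in the luminescence readout, no numeric limit stated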); conditions: at 20 µM (top of the series)
# [11] = reduced SW480 viability measured with CellTiter-Glo, NPC library, primary (AID 1117343;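 active means compounds that lower viability of the colon cancer cells in the luminescence readout, with no numeric limit stated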); conditions: CellTiter-Glo luminescence; at 20 µM (top of the series)
# [12] = NPC library primary testing for decreased DLD-1 cell viability via CellTiter-Glo (AID 1117346;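 active means compounds that lower survival of DLD-1 colon cancer cells in the luminescence readout, no cutoff given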); conditions: DLD-1 viability, CellTiter-Glo luminescence; at 20 µM (top of the series)
# [13] = target: 6-phosphogluconate dehydrogenase, decarboxylating (Homo sapiens) (UniProt P52209); test: inhibition of human phosphogluconate dehydrogenase – biochemical, recombinant enzyme, NADPH absorbance, primary screen (AID 1159550;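 active means at least 20% inhibition of 6-phosphogluconate dehydrogenase activity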); conditions: recombinant 6PGD, NADPH absorbance 341 nm; at 10 µM; stronger effect = higher value
# [14] = EMT-state selective cytotoxicity in co-culture – imaging, PC-3E GFP, TEM4-18 mCherry, primary screen (AID 1345086;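 active means compounds killing one labelled cell type while sparing the other, by normalised counts and ratio limits, not self-fluorescent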;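 on all read-outs here: cells exposed to compound for 72 h before imaging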;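 on red/green cell ratio (normalised): normalised mesenchymal count divided by normalised epithelial count so high means epithelial killing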); conditions: PC-3E GFP / TEM4-18 mCherry co-culture, imaging cell counts, at 1 µM; for red/green cell ratio (normalised): actives lie on both sides
# [15] = system: Aerobactin synthetase IucA (Klebsiella pneumoniae hvKP1); test: IucA enzyme inhibition, primary screen, biochemical, Spectrum library (AID 1346200; call rule not given here;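 further: 100% = wells without compound and 0% = wells lacking enzyme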); conditions: malachite green pyrophosphate, A620, at 8 µM, stronger effect = lower value
# [16] = viability loss with induced miR-34 in A549 – imaging, A549 dox-inducible miR-34, nuclei and caspase counts, primary screen (AID 1347080); conditions: A549 miR-34 inducible, Hoechst nuclei count, 48 h
# [17] = MELAS cybrid and Rieske KO viability enhancers – cell-based, MELAS cybrids, Rieske KO mouse fibroblasts, CellTiter-Glo, primary screen (AID 1508586;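 active means mean z-score across replicates of 1.96 or higher in either the MELAS or the Rieske mutant cell line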;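 further: z relative to plate mean and SD of compound and empty wells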); conditions: low glucose
# [18] = target: NAD(+) hydrolase SARM1 (Homo sapiens) (UniProt Q6SZW1); test: blocking NAD cleavage by SARM1 SAM-TIR – cell lysate, NAD-Glo luminescence (AID 1508614;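 active means compound whose remaining NAD level is above about 45 nM, limit read from the data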); conditions: SAM-TIR HEK293T lysate NADase, at 1 µM, stronger effect = higher value
# [19] = target: Mitogen-activated protein kinase 7 (Homo sapiens) (UniProt Q13164); test: Gal4-ERK5 driven luciferase induction – cell-based, HTS, primary screen (AID 1508626;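 active means luciferase signal above three times the same-plate solvent-only control wells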;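 further: luciferase driven by Gal4-ERK5 fusion binding five Gal4 sites before minimal TATA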); conditions: HeLa Gal4-ERK5 transactivation, 18 h, at 5 µM, stronger effect = higher value
# [20] = galactose survival enhancers in mitochondrial complex I cybrids – cell-based, galactose medium, ATP luminescence, primary screen (AID 1645843;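 active means z-score of at least 1.8 in each of two replicates, scored against plate mean and spread of sample wells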;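 further: positive z means more ATP and so rescue of galactose-driven cybrid death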); conditions: complex I mutant cybrid cells, 72 h, stronger effect = higher value
# [21] = measured here: epithelial PC-3E GFP cell survival
# [22] = measured here: mesenchymal TEM4-18 mCherry cell survival
# [23] = measured here: relative caspase fold change +Dox/-Dox
# [24] = measured here: total cells with miR-34 induction, stronger effect = lower value
# [25] = measured here: total cells without miR-34 induction
# [26] = MELAS cybrid survival, CellTiter-Glo 48 h, stronger effect = higher value
# [27] = Rieske KO mouse fibroblast survival, CellTiter-Glo 72 h
# Sequence of 6-phosphogluconate dehydrogenase, decarboxylating (Homo sapiens) (P52209 whole entry, looked up): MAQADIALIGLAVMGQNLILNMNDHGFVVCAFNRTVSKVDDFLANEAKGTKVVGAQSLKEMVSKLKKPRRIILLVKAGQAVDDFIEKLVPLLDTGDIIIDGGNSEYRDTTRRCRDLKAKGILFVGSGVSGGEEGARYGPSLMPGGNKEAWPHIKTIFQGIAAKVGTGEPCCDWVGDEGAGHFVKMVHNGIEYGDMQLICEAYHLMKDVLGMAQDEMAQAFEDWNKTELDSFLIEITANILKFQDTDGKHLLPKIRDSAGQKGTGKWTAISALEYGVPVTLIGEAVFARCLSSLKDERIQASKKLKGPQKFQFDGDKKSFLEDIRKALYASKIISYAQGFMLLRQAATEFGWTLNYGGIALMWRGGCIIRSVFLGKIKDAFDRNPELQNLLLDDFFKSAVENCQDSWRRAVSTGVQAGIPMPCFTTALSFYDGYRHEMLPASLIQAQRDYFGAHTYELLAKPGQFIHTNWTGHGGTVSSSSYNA
# Sequence of Mitogen-activated protein kinase 7 (Homo sapiens) (Q13164 whole entry, looked up, the tested form may be a part): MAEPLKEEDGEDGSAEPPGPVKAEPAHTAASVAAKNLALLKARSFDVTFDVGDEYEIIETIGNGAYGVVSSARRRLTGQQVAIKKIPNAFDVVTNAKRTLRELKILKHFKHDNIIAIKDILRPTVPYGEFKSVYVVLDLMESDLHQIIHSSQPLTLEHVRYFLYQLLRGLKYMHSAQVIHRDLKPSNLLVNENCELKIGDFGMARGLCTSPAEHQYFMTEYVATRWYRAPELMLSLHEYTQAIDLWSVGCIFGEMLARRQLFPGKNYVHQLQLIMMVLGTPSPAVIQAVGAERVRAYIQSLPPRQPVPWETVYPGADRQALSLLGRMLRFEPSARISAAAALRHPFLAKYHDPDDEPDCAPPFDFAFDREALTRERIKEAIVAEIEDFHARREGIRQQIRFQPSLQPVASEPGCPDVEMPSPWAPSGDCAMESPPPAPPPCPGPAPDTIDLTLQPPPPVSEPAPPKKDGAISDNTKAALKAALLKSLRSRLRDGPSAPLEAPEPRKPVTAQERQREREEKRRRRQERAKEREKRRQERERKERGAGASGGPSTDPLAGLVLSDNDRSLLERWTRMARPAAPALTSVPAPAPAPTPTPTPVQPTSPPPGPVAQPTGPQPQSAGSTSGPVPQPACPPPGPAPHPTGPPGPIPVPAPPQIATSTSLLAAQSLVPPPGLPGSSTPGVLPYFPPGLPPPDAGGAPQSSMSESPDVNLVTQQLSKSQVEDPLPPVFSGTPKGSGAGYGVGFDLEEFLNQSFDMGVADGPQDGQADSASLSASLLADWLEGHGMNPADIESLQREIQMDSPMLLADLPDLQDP
# Sequence of NAD(+) hydrolase SARM1 (Homo sapiens) (Q6SZW1 whole entry, looked up, the tested form may be a part): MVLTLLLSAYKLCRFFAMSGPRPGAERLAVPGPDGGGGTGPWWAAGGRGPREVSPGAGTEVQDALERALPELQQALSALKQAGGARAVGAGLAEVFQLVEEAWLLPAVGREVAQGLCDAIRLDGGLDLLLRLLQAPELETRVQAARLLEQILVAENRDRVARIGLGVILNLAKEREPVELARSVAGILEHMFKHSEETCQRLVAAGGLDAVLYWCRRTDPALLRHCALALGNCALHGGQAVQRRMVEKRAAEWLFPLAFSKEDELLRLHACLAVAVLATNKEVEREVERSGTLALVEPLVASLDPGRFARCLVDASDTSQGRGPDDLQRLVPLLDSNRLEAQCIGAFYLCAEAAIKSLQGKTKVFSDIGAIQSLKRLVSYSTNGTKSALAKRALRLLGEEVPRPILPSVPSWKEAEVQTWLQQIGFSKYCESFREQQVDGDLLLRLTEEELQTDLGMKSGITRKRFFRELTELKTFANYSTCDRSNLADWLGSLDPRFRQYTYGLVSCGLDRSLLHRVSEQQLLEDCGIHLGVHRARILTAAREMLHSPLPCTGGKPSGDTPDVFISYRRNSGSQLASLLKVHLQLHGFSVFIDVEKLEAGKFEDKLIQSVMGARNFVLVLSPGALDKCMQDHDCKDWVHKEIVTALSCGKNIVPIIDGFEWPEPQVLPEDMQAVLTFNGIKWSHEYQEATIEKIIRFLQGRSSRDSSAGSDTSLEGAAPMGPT
structure (smiles),measurement,setting,value
CC(C)[N+](C)(CCC(C(N)=O)(c1ccccc1)c1ccccc1)C(C)C,score,[1],1.43
same,cytochrome c release ratio,[2],1.07
same,inhibition of aggregation,[3],35.2%
same,parasite load remaining,[4],94.4% (inactive) and 83.4% (inactive) and 60% (inactive)
same,viability,[4],100% and 76.1% and 93.6%
same,nuclear beta-catenin stimulation,[5]; at 10 µM,0.4% (inactive)
same,nuclear beta-catenin stimulation,"[5]; stimulation, at 2 µM",-0.3%
same,insulin secretion stimulation,[6],-0.4% (inactive)
same,viability decrease,[7],-32.8% (inactive)
same,tube area decrease,[8],-3.8% (inactive)
same,GLP1 secretion stimulation,[9],-1.4% (inactive)
same,inhibition of viability,[10],-3.83% (inactive)
same,viability decrease (inhibition),[11],22% (inactive)
same,viability decrease (inhibition),[12],-1.8% (inactive)
same,inhibition,[13],-13.2% (inactive)
same,red/green cell ratio (normalised),[14],0.98 (inactive)
same,normalised cell number,[14]; [21],1.19
same,normalised cell number,[14]; [22],1.17
same,activity remaining,[15],119% (inactive)
same,fold change,[16]; stronger effect = lower value,0.953 (inactive) and 0.875 (inactive)
same,fold change,[16]; [23],1.13 and 0.654
same,cell count,[16]; [24],8490 and 10700
same,cell count,[16]; [25],8910 and 12200
same,z-score,[17]; [26],-0.488 (inactive)
same,z-score,[17]; [27],-0.766
same,remaining NAD,[18],10 nM (inactive)
same,luciferase signal,[19],76 AU (inactive)
COc1c2c(cc3c1OCO3)CCN(C)C2,parasite load remaining,[4],101% (inactive) and 78.2% (inactive)
same,viability,[4],102% and 69.9%
same,nuclear beta-catenin stimulation,[5]; at 10 µM,0.2% (inactive)
same,nuclear beta-catenin stimulation,"[5]; stimulation, at 2 µM",1.3%
same,insulin secretion stimulation,[6],-1.1% (inactive)
same,viability decrease,[7],5% (inactive)
same,tube area decrease,[8],4.7% (inactive)
same,GLP1 secretion stimulation,[9],-0.1% (inactive)
same,inhibition of viability,[10],-4.7% (inactive)
same,viability decrease (inhibition),[11],36.7% (inactive)
same,viability decrease (inhibition),[12],4.85% (inactive)
same,inhibition,[13],1.73% (inactive)
same,activity remaining,[15],120% (inactive)
same,fold change,[16]; stronger effect = lower value,0.866 (inactive)
same,fold change,[16]; [23],1.09
same,cell count,[16]; [24],9520
same,cell count,[16]; [25],11000
CCNc1nc(Cl)nc(NCC)n1,nuclear beta-catenin stimulation,[5]; at 10 µM,0.8% (inactive)
same,nuclear beta-catenin stimulation,"[5]; stimulation, at 2 µM",2.2%
same,insulin secretion stimulation,[6],-1.4% (inactive)
same,viability decrease,[7],-15.2% (inactive)
same,tube area decrease,[8],8.9% (inactive)
same,GLP1 secretion stimulation,[9],1.7% (inactive)
same,inhibition of viability,[10],3.93% (inactive)
same,viability decrease (inhibition),[11],-14.9% (inactive)
same,viability decrease (inhibition),[12],-16.6% (inactive)
same,inhibition,[13],4.55% (inactive)
same,activity remaining,[15],94.3% (inactive)
same,luciferase signal,[19],52 AU (inactive)
COc1ccc(Cc2nccc3cc(OC)c(OC)cc23)cc1OC,score,[1],1.48
same,cytochrome c release ratio,[2],1.07
same,inhibition of aggregation,[3],46.4%
same,nuclear beta-catenin stimulation,[5]; at 10 µM,1.4% (inactive)
same,nuclear beta-catenin stimulation,"[5]; stimulation, at 2 µM",-0.3%
same,insulin secretion stimulation,[6],-2.5% (inactive)
same,viability decrease,[7],54.7% (active)
same,tube area decrease,[8],59.3% (active)
same,GLP1 secretion stimulation,[9],2.3% (inactive)
same,inhibition of viability,[10],39.8% (inactive)
same,viability decrease (inhibition),[11],112% (active)
same,viability decrease (inhibition),[12],14.5% (inactive)
same,inhibition,[13],-8.16% (inactive)
same,red/green cell ratio (normalised),[14],0.84 (inactive)
same,normalised cell number,[14]; [21],1
same,normalised cell number,[14]; [22],0.83
same,activity remaining,[15],114% (inactive)
same,fold change,[16]; stronger effect = lower value,1.24 (inactive) and 0.81 (inactive) and 0.838 (inactive)
same,fold change,[16]; [23],0.505 and 1.57 and 3.09
same,cell count,[16]; [24],7270 and 6810 and 7780
same,cell count,[16]; [25],5860 and 8410 and 9280
same,z-score,[17]; [26],0.889 (inactive)
same,z-score,[17]; [27],0.124
same,remaining NAD,[18],10 nM (inactive)
same,luciferase signal,[19],24 AU (inactive)
same,z-score,[20],-1.28 (inactive)
